Screening results as filed in PubChem.
Compounds with a hit are over-represented: about 11% of the library has one in this group of screens.
AmpC detergent: blocks E. coli AmpC beta-lactamase in detergent assay; P00811; AmpC hydrolysis of nitrocefin, absorbance 480 nm, 0.01% Triton; Potency, µM (highest dose often 114 µM), usual class: inhibitors; 370,000 compounds, 0.041% hits; note: nearly all actives have a fitted effect of over 25% in size
Target sequence (P00811 whole entry, looked up): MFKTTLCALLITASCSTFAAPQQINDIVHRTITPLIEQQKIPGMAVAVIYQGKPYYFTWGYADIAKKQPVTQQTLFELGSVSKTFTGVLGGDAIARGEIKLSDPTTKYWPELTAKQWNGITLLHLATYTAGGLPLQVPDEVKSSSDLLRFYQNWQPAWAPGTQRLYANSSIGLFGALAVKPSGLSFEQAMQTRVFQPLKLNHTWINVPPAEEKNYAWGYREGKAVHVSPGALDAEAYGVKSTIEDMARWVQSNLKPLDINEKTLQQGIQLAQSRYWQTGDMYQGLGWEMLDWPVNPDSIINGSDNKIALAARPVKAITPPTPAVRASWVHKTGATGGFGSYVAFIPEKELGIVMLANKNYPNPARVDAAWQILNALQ
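20 mM phosphate pH 7.0 + 0.01% (detergent screen) or 0.0001% Triton X-100; 5.3 nM AmpC reagent; cpd preinc 15 min RT; nitrocefin (800 uM stock) to start; A480 q20 s × 4 min; Activity was normalised to no-enzyme and no-compound control wells.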
AMA1-RON2 inh: AMA1-RON2 (P. falciparum) interaction inhibition; AlphaScreen AMA1-biotinylated RON2 peptide binding; Potency, µM (highest dose often 58.2 µM), usual class: inhibitors; AID 720542; 360,000 compounds, 0.2% hits; note: nearly all actives have a fitted effect of over 45% in size
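AMA1 (3D7) with his tag at 25 nM final met compounds first, then biotinylated RON2 peptide at 25 nM; detection used donor plus acceptor beads, 10 µg/mL apiece, read by AlphaScreen after 30 min at room temperature.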
AmpC no deterg: inhibitors of E. coli AmpC beta-lactamase without detergent; AmpC nitrocefin hydrolysis, absorbance 480 nm, 0.0001% Triton; P00811; 330,000 compounds, 0.52% hits; Potency, µM (titrated, usually from 57.1 µM), usual class: inhibitors; AID 485341; note: nearly all actives have a fitted effect of over 20% in size
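20 mM phosphate pH 7.0 + 0.01% (detergent screen) or 0.0001% Triton X-100; 5.3 nM AmpC reagent; cpd preinc 15 min RT; nitrocefin (800 uM stock) to start; A480 q20 s × 4 min; Activity was normalised to no-enzyme and no-compound control wells.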
HCV inh: inhibitors of hepatitis C virus infection; Huh7.5.1 HCVcc-Cre infection, luciferase reporter, 44 h; Potency, µM (series often up to 41.8 µM), most hits filed as inhibitors; 340,000 compounds, 3.4% hits; AID 651820
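Luciferase read-out (15 sec integration) after a 15 min room-temperature substrate step quantifies HCVcc-Cre infection. Cells, 1,000 per well, had compound added 4 h post-plating, then virus at ~0.5 moi, and were cultured 44 h.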
Pf growth 96h: P. falciparum growth inhibition at 96 hour, primary screen for plastid delayed-death inhibitors | Potency, µM (series often up to 28.7 µM), most hits filed as inhibitors | 320,000 compounds, 6.9% hits | P. falciparum luciferase reporter growth, 96 h
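Plates of compound plus infected erythrocytes (2% hematocrit, 0.05% parasitemia final) incubate 96 hours, 37 C, 5% CO2. Detection reagent added; reduced luminescence from the parasites' luciferase reporter flags inhibition.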
Pf growth 48h: P. falciparum growth inhibition at 48 hours (one generation); P. falciparum luciferase growth in erythrocytes, 48 h; Potency, µM (series often up to 28.7 µM), actives largely listed as inhibitors; 310,000 compounds, 5.9% hits
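Erythrocytes infected with P. falciparum carrying an integrated firefly luciferase reporter (2% hematocrit, 0.1% parasitemia final) were exposed to compounds in RPMI 1640 with 0.5% Albumax at 37 C, 5% CO2. Growth inhibition was scored as reduced luminescence.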
A number is an active result; 0 = inactive; ? = inconclusive; - = no result shown; [ ] = remark or other dose. Calls come from the whole dose curve; as a rule, active = well fitted curve in the direction sought with a large enough effect; inconclusive = small, poorly fitted or top-dose-only effect, or another doubt; inactive = no such curve, though single readings can be large; an effect the other way counts as inactive or inconclusive.

SMILES | AmpC detergent | AMA1-RON2 inh | AmpC no deterg | HCV inh | Pf growth 96h | Pf growth 48h
COc1ccc(OC)c(NC(=O)COC(=O)c2c3c(nc4ccccc24)CCCC3)c1 | 0 | 0 | 0 | 0.891µM | - | 8.28µM
CCOc1ccc(CCNC(=O)c2cccc(S(=O)(=O)N3CCCCC3)c2)cc1OCC | 0 | 0 | 0 | ? | ? | 15µM
CCOC(=O)c1ccc(N2C(=O)C3CC=CCC3C2=O)cc1 (stereo unspecified) | 0 | 0 | 0 | 0 | 0 | 0
CC(=O)Nc1ccc(NC(=O)CC2SC(=O)N(CC(=O)c3ccccc3)C2=O)cc1 (stereo unspecified) | 0 | 0 | 0 | 0 | 10.4µM | 0
Cc1cc(C)c2nc(N3CCCC(C(=O)NC4CCCC4)C3)sc2c1 (stereo unspecified) | 0 | 0 | 0 | 0 | 5.2µM | 0
Cc1cnc(NC(=O)c2cc3c(C)nn(Cc4ccccc4Cl)c3s2)s1 | 0 | 0 | 0 | ? | 13.1µM | 7.38µM
Cc1[nH]c2ccccc2c1/C=N/NC(=O)c1cc(-c2ccncc2)nc2ccccc12 | 0 | 0 | 0 | 10µM | 6.6µM | ?
CC(=O)NCCCS(=O)(=O)O | - | - | - | - | 0 | 0
COc1ccc(-c2nnc3n2N=C(C)CS3)cc1 | 0 | 0 | 0 | 0 | 0 | 0
O=C(CCc1nc(-c2ccccc2F)no1)Nc1cccc(C(F)(F)F)c1 | 0 | - | - | - | - | -
CN1N=C2c3ccccc3CCC2C1c1ccc(F)cc1 (stereo unspecified) | 0 | 0 | 0 | 0 | 1.65µM | 1.31µM
COc1ccc(C)cc1NC(=O)c1ccc2nc(Cc3ccccc3)oc2c1 | 0 | - | - | - | - | -
COc1ccccc1CNC(=O)c1ccc(S(=O)(=O)N2CCCC2)cc1 | 0 | 0 | 0 | 0 | 0 | 0
Clc1ccccc1C(c1nnnn1Cc1ccco1)N1CCN(Cc2ccco2)CC1 (stereo unspecified) | 0 | 0 | 0 | 0 | 0 | 15µM
CCc1ccc(NS(=O)(=O)c2ccc3[nH]cc(C(=O)NC4CCCC4)c(=O)c3c2)cc1 | 0 | - | - | - | - | -
O=C(Cc1ccc([N+](=O)[O-])cc1)Nc1ccc(O)cc1C(=O)O | 0 | 0[2.32 µM] | 0 | 0 | 5.2µM | 0
COC(=O)c1cc2oc3ccccc3c2n1Cc1nc(-c2cccc(C)c2)oc1C | 0 | - | - | - | - | -
CCc1ccc(NC(=O)Nc2cccc(OC)c2)cc1 | 0 | 0 | 0 | ? | 0 | 0
COc1ccc(-c2nc(CN3CCCCC3CCc3ccccn3)c(C)o2)cc1 (stereo unspecified) | 0 | 0 | 0 | 0 | ? | ?
Nc1c(NC(=O)CC[n+]2ccccc2)cccc1[N+](=O)[O-] | ? | 0 | 0 | 0 | 0 | 0
CCC(C(=O)c1ccccc1)N(C(=O)c1ccccc1Cl)N1C(=O)C2C3C=CC(C3)C2C1=O (stereo unspecified) | 0 | 0 | 0 | 0 | 10µM | ?
COc1cccc(CN(C(=O)c2oc3ccc(Br)cc3c2C)C2CCS(=O)(=O)C2)c1 (stereo unspecified) | 0 | - | - | - | - | -
CCOc1cc(-c2nc(-c3ccc(-c4ccc(OC)cc4)nc3OC)no2)cc(OCC)c1OCC | 0 | - | - | - | - | -
CC/C(=N\N1CCCCCC1)c1c(O)n(-c2ccccc2C)c(=O)[nH]c1=O | ? | 0[2.32 µM] | 0 | ? | 4.7µM | ?
Cc1ccccc1C(=O)OCc1cc(=O)n2nc(C(C)C)sc2n1 | 0 | - | - | - | - | -
O=C(NCc1ccco1)C12CN(Cc3ccccc3)CC1C(c1cccc([N+](=O)[O-])c1)=NO2 (stereo unspecified) | 0 | 0 | 0 | 0 | ? | ?
COc1ccc(C(C(=O)NC2CCCCC2)N(C(=O)CCl)c2ccc(Cl)cc2)cc1 (stereo unspecified) | 0 | 0 | 0 | 0.56µM | 3.7µM | 0
Cc1nnc(SCC(=O)c2cc(C)n(-c3ccc4c(c3)OCO4)c2C)s1 | ? | 0 | 0 | 11µM | 0[5.75 µM] | ?
Cc1ccc2c(c1)c(C)cc[n+]2Cc1ccccc1 | 0 | 0 | 0 | ? | 0.19µM | 0.37µM
CCOC(=O)C(Oc1ccc2c(-c3ccc(OC)cc3)cc(=O)oc2c1C)c1ccccc1 (stereo unspecified) | 0 | 0 | 0 | 0 | 0 | ?
